Assay results published in PubChem BioAssay AID1626 (SRMLSC, 2009).
The whole screen tested about 220,000 compounds, of which about 2,000 (0.91%) were called active. Another 2% or so got no clear call; they are omitted. Cut-off read from the data, not from the text of the source: inconclusive = inhibition above about 80% without an active follow-up result; inactive = below that; test concentration not stated here. Only a sample is shown. Measured potencies and affinities stand elsewhere.

Assay: M. tuberculosis H37Rv growth inhibitors, H37Rv strain (AID 1626);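 note: bacteria incubated seven days before Alamar blue readout; 0% = bacteria only wells and 100% = bacteria with antibiotic wells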
Conditions: stronger effect = higher value, concentration not given here

SMILES | inhibition
O=C(CCn1c(=O)oc2ccccc21)N(Cc1ccccc1)c1ccccc1 | -1.76% (inactive)
Cc1nc2c(cnn2-c2ccccc2)c(=O)n1/N=C/c1ccccc1 | 3.66% (inactive)
COc1ccc(C(=O)Cc2nnc(C)s2)c(OC)c1 | -1.08% (inactive)
Cc1[nH]c2ccccc2c1-c1csc(NC(=O)CN2CCOCC2)n1 | 1.74% (inactive)
O=C(COC(=O)c1c2c(nc3ccccc13)CCCC2)Nc1ccc2c(c1)OCO2 | 4.85% (inactive)
O=C(COC(=O)c1cc(-c2ccccc2)nc2ccccc12)Nc1ccc2c(c1)OCO2 | -6.74% (inactive)
COc1ccc(S(=O)(=O)N2CCCCCC2)cc1C(=O)OC(C)C(N)=O (configuration not stated) | -6.24% (inactive)
CCN(CCCNC(=O)C1CCCN(S(=O)(=O)c2cnc[nH]2)C1)c1ccccc1 (configuration not stated) | -7.75% (inactive)
COc1ccc(C)cc1NC(=O)C(OC(=O)C1CC1)c1ccccc1 (configuration not stated) | 0.31% (inactive)
O=C(COC(=O)c1ccccc1)Nc1ccc(Cl)cn1 | -1.7% (inactive)
COc1ccc(C(=O)OCC(=O)Nc2ccc(Cl)cn2)cc1 | -2.66% (inactive)
O=C(CCN1C(=O)S/C(=C\c2cccs2)C1=O)NC1=NCCS1 | -3.39% (inactive)
COc1cc(NC(=O)CCN2CCN(c3ccccc3F)CC2)cc(OC)c1 | -9.84% (inactive)
CCOc1ccc(NC(=O)CCN2CCN(c3ccccc3OC)CC2)cc1 | 7.58% (inactive)
COc1ccc(Nc2nc(N)nc(COc3ccc(OC)cc3)n2)cc1 | 3.88% (inactive)
Nc1nc(CN2CCN(Cc3ccccc3)CC2)nc(Nc2ccccc2)n1 | -0.83% (inactive)
COc1ccc(Nc2nc(N)nc(CCl)n2)cc1 | 63.6% (inactive)
Nc1nc(CN2CCN(c3ccccc3F)CC2)nc(Nc2ccccc2)n1 | 55.9% (inactive)
CCOC(=O)N1CCN(Cc2nc(N)nc(Nc3ccc(OCC)cc3)n2)CC1 | -0.7% (inactive)
Nc1nc(CN2CCCCCC2)nc(Nc2ccccc2)n1 | 0.64% (inactive)
Cc1cc(Nc2ccc(C)c(Br)c2)n2nc(C)nc2n1 | -3.51% (inactive)
Cc1cccn2c(=O)c(/C=N/O)c(Nc3ccccc3F)nc12 | -2.23% (inactive)
CCOC(=O)c1cccc(NC(=O)CN(c2ccc(C)cc2)S(=O)(=O)c2c(C)n[nH]c2C)c1 | -3.83% (inactive)
COc1cccc(Nc2nc(N)nc(CCl)n2)c1 | 75.6% (inactive)
Cc1ccc(Nc2nc(N)nc(CCl)n2)cc1 | 73.8% (inactive)
COc1ccc(Sc2cc(C(F)(F)F)nc(-c3ccccn3)n2)cc1 | 4.59% (inactive)

SMILES | inhibition
COc1cccc(-c2nc(-c3ccccn3)no2)c1OC | -1.55% (inactive)
COc1ccccc1-c1nc(-c2ccccn2)no1 | 0.6% (inactive)
COc1cnc(-c2ccccc2)nc1Sc1ccccc1 | -2.28% (inactive)
COc1cnc(N(C)C)nc1Sc1ccc(Cl)cc1 | -2.94% (inactive)
FC(F)(F)c1cc(Sc2ccccc2)nc(-c2ccccn2)n1 | 4.07% (inactive)
Cc1ccc(SCc2nc(-c3ccccn3)no2)cc1 | 11.6% (inactive)
CCOC(=O)CSc1nc(-c2ccccn2)ncc1OC | 10.3% (inactive)
c1ccc2c(N3CCCCC3)nnc(N3CCCCC3)c2c1 | -2.8% (inactive)
Cc1nc(-c2ccccc2)sc1C1(C)CC(c2ccc(C#N)cc2)=NO1 (configuration not stated) | -5.09% (inactive)
Cc1cnc(C(=O)OCC(=O)Nc2cc(Cl)cc(Cl)c2)cn1 | -2.03% (inactive)
CC(=O)N1CCC2(CC1)CC(=O)c1cc(OCC(=O)NCc3ccc(C)cc3)ccc1O2 | 4.89% (inactive)
CCOc1ccc(Cc2noc3c2C(=O)CC(C)(C)C3)cc1OCC | 5.77% (inactive)
O=C(CNc1cc(S(=O)(=O)N2CCCC2)ccc1OCC(F)(F)F)Nc1cc(Cl)cc(Cl)c1 | 0.25% (inactive)
CCC12CN3CCN(CC(C3)C1O)C2 (configuration not stated) | -8.91% (inactive)
CCOC(=O)C(NC(=O)CC(C)C)(Nc1sc(C)c(CC)c1C#N)C(F)(F)F (configuration not stated) | -1.9% (inactive)
OC(CNCc1cccc(Cl)c1)c1ccccc1 (configuration not stated) | 6.44% (inactive)
NCC(c1ccccc1)c1c[nH]c2ccccc12 (configuration not stated) | -2.1% (inactive)
COc1ccc(C2=NCCn3cccc32)c(OC)c1 | 4.72% (inactive)
Cc1ccn2c(NC3CCCC3)c(-c3ccncc3)nc2c1 | -0.8% (inactive)
Cc1ccn2c(Nc3ccccc3C)c(-c3cccnc3)nc2c1 | 3.46% (inactive)
Cc1ccn2c(Nc3ccc4c(c3)OCO4)c(-c3ccccn3)nc2c1 | 12.5% (inactive)
Cc1ccc(-c2nc3ncccn3c2Nc2ccccc2C)o1 | 10.9% (inactive)
Cc1ccn2c(Nc3ccccc3C)c(-c3ccncc3)nc2c1 | -1.59% (inactive)
Cc1ccn2c(NC3CCCC3)c(-c3cccs3)nc2c1 | -6.97% (inactive)
Cc1ccccc1Nc1c(-c2cccnc2)nc2ccccn12 | 3.53% (inactive)
Cc1ccc(Nc2c(-c3ccccc3)nc3cnccn23)cc1 | 3.65% (inactive)

SMILES | inhibition
CCOc1ccccc1NC(=O)CN1C(=O)COc2ccc(Cl)cc21 | -3.19% (inactive)
Cc1cc(CNC(=O)Cn2nc(C)c([N+](=O)[O-])c2C)c2ccccc2n1 | -7.05% (inactive)
Oc1cccnc1CCc1ccccc1 | -10.6% (inactive)
CCOC(=O)c1sc(NC(=O)c2ccc(C)o2)nc1C | 2.75% (inactive)
CCCn1nnc(NC(=O)c2cccnc2Cl)n1 | 7.01% (inactive)
Cc1cc(NC(=O)CSc2nc(C3CCCCC3)nc3ccccc23)no1 | 7.18% (inactive)
Nc1c(-c2ccccc2)cnc2cc(-c3ccccc3)nn12 | 4.02% (inactive)
Cc1ccc(-c2nc3cnccn3c2Nc2ccccc2)o1 | 9.96% (inactive)
Cc1ccn2c(NCc3ccccc3)c(-c3cccs3)nc2c1 | 6.23% (inactive)
CCOc1ccccc1NC(=O)NC1(C(=O)N2CCOCC2)CCCCC1 | -10.7% (inactive)
O=C(CSCc1ccco1)c1cccs1 | -1.66% (inactive)
O=C(CSc1nnc(-c2ccc(O)cc2)n1Cc1ccco1)c1cccs1 | 2.2% (inactive)
O=S(=O)(c1cccc2cccnc12)N1CCN(Cc2ccc3c(c2)OCO3)CC1 | -5.89% (inactive)
Cc1[nH]c2ccccc2c1/C=N/NC(=O)CNC(=O)COc1ccccc1 | 10% (inactive)
COc1ccc(OC)c(-c2nc(CN3CCCCC3c3cccnc3)c(C)o2)c1 (configuration not stated) | -0.43% (inactive)
COc1ccc(-c2noc(CN3CCCCC3c3nccn3C)n2)cc1 (configuration not stated) | 6.82% (inactive)
CC(C)N(Cc1nccn1C)C(=O)CCc1nnc(CCCc2ccccc2)o1 | -2.35% (inactive)
Nc1nc(N2CCCCC2)nc(N(c2ccccc2)c2ccccc2)n1 | 1.26% (inactive)
C=CCNc1nc(-c2ccccc2)nc(-n2ccnc2)n1 | 16.6% (inactive)
c1ccc(N(c2ccccc2)c2nc(-n3ccnc3)nc(-n3ccnc3)n2)cc1 | -4.28% (inactive)
c1ccc(-c2nc(NC3CC3)nc(-n3ccnc3)n2)cc1 | -0.68% (inactive)
COc1nc(N(c2ccccc2)c2ccccc2)nc(-n2ccnc2)n1 | 25.8% (inactive)
c1ccc(-c2nc(-n3ccnc3)nc(-n3ccnc3)n2)cc1 | 3.02% (inactive)
c1ccc(-c2ccc(CN3CCN(c4ncccn4)CC3)cc2)cc1 | -1.29% (inactive)
CCCCNc1nc(N(C)c2ccccc2)nc(-n2ccnc2)n1 | 51.3% (inactive)
Cc1nccc(-c2sc(-c3cccs3)nc2C)n1 | 2.12% (inactive)

SMILES | inhibition
COc1ccc(N2C(=O)N(Cc3ccccc3F)c3ccccc3S2(=O)=O)cc1 | 6.95% (inactive)
CCCCNC(=O)c1ccc(SCC(=O)N(CC)CC)c([N+](=O)[O-])c1 | 0.05% (inactive)
Brc1ccc(Oc2ncc(CN3CCN(c4ccccc4)CC3)s2)cc1 | 2.17% (inactive)
Cc1ccc(-c2cn(-c3ccc(OC(F)F)cc3)c3[n+]2CCCCC3)cc1 | -4.29% (inactive)
O=C(Cn1nc(-c2nn(CC(=O)c3ccccc3)c3[n+]2CCCCC3)[n+]2c1CCCCC2)c1ccccc1 | 6.97% (inactive)
O=C(O)CCCC(=O)NNC(=O)c1cccc(Br)c1 | 0.6% (inactive)
COc1cc(CNCc2ccccc2)cc(Cl)c1OC | 4.65% (inactive)
CCOc1cc(CNCCc2ccc(S(N)(=O)=O)cc2)cc(Cl)c1OCc1ccccc1 | 58.8% (inactive)
O=C(O)c1ccc(COc2ccccc2/C=C2\NC(=O)N(Cc3ccccc3F)C2=O)cc1 | -2.79% (inactive)
CN=C(Nc1ccccc1OC)SC1CC(=O)N(c2ccc(C(=O)OC)cc2)C1=O (configuration not stated) | 7.4% (inactive)
CN=C(Nc1ccccc1)SC1CC(=O)N(c2ccc(C(=O)OC)cc2)C1=O (configuration not stated) | -2.27% (inactive)
COc1ccc(N=Cc2c(O)n(Cc3ccccc3)c(=S)[nH]c2=O)c(OC)c1 | 6.73% (inactive)
O=C(CSc1nnc(-c2cccnc2)n1-c1ccccc1)NCc1ccc2c(c1)OCO2 | 6.03% (inactive)
CC(Oc1ccc(Cl)cc1Cl)c1ccn[nH]1 (configuration not stated) | 2.27% (inactive)
O=C(O)CCC(=O)NN1C(=O)c2ccccc2NC1c1ccco1 (configuration not stated) | -6.39% (inactive)
COc1ccc(NC(=O)c2cc3ccc4c5ccccc5[nH]c4c3cc2O)cc1 | 2.53% (inactive)
CC(=O)Nc1ccc2[nH]c3ccccc3c2c1 | 10.6% (inactive)
CC(OC(=O)c1ccccc1O)C(=O)Nc1cccc(Cl)c1 (configuration not stated) | 3.01% (inactive)
CCOc1ccc2nc(NC(=O)Nc3ccccc3)sc2c1 | 1.1% (inactive)
CCC(Sc1nc(C)cc(=O)[nH]1)C(=O)Nc1nnc(C)s1 (configuration not stated) | -7.53% (inactive)
CCOC(=O)Cc1nnc(NC(=O)C(CC)Sc2nc(C)cc(=O)[nH]2)s1 (configuration not stated) | -0.83% (inactive)
CCOc1ccc2nc(NC(=O)c3ccoc3C)sc2c1 | 8.64% (inactive)
CCOc1ccc2nc(NC(=O)c3cccnc3)sc2c1 | 3.09% (inactive)
CCOc1ccc2nc(NC(=O)C3=NNC(=O)CC3)sc2c1 | 46.3% (inactive)
